Screening results: PubChem, National Center for Advancing Translational Sciences (NCATS)
D2 ag-1 = Beta-Arrestin HTS for Positive Allosteric Modulators of the Human D2 Dopamine Receptor: Agonists. D(2) dopamine receptor (Homo sapiens), P14416. DiscoveRx PathHunter D2 beta-arrestin, luminescence, 90 min; 100% = 57 uM dopamine signal. activation, % (concentration not given with the values). 360,000 compounds, 0.084% hits; in the data active = activation above about 40%; inconclusive = between about 15% and that limit
Target sequence (P14416 whole entry, looked up): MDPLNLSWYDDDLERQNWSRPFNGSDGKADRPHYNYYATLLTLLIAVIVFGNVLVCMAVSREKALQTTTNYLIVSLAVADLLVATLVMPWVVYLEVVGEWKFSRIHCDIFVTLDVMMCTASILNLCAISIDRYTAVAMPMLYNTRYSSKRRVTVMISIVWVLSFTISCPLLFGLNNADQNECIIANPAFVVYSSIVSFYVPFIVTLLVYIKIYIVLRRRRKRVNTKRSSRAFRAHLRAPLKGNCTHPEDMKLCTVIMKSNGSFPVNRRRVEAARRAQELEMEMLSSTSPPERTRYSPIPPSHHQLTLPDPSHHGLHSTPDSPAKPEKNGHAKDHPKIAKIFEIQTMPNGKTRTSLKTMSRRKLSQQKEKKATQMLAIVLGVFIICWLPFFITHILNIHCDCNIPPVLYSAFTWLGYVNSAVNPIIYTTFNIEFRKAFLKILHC
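DiscoveRx PathHunter D2 beta-arrestin cells (2,100/well) attached overnight, then compound-stimulated 90 min at 37 C in HBSS/10 mM HEPES/0.1% Tween-20 buffer; beta-galactosidase complementation read by luminescence after 1 h at ambient temperature. Dopamine 57 uM final (EC100) as control.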
D2 antagonist = HTS Assay for Allosteric Antagonists of the Human D2 Dopamine Receptor: Primary Screen for Antagonists; D(2) dopamine receptor (Homo sapiens), P14416; HEK293 TREx D2 cells, calcium flux, dopamine EC80; inhibition, % at 10 µM; 340,000 compounds, 2% hits; in the data active = inhibition above about 30%; inactive = below that, where a call was filed
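Tetracycline-induced HEK293 T-REx cells expressing D2 force-coupled to calcium signalling were dye-loaded, exposed to compound for 180 s, then challenged with an EC80 of dopamine; calcium flux was followed kinetically for a further 180 s.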
D2 PAM-1 = Beta-Arrestin HTS for Positive Allosteric Modulators of the Human D2 Dopamine Receptor: Potentiators; D(2) dopamine receptor (Homo sapiens), P14416; DiscoveRx D2 beta-arrestin cells, luminescence, 90 min; 100% = 57 uM dopamine signal; potentiation, % (test concentration not listed); 360,000 compounds, 0.23% hits; AID 624464, 2012; in the data active = potentiation above about 50%; inconclusive = mostly about 30% to 49%
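PathHunter beta-arrestin assay in DiscoveRx D2 cells. Compounds were added with an EC20 of dopamine (50 nM final) for 90 min at 37 deg C. Luminescence was read 1 h after detection reagent, with 57 uM dopamine as the EC100 control.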
D2 PAM-2 = HTS Assay for Positive Allosteric Modulators of the Human D2 Dopamine Receptor: Primary Screen for Potentiators | D(2) dopamine receptor (Homo sapiens), P14416 | HEK293 T-REx D2, calcium flux, EC20 dopamine potentiation | potentiation, % at 10 µM | 340,000 compounds, 0.34% hits;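 active = potentiation over 3 SD above the plate norm, cut at about 30% in these data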
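Potentiation of an EC20 dopamine calcium response is measured in a force-coupled, tetracycline-inducible Hek293 Trex D2 line. Compound-only kinetic reads over 180 s flag agonists before dopamine addition.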
D2 ag-2 = HTS Assay for Allosteric Agonists of the Human D2 Dopamine Receptor: Primary Screen for Agonists; HEK293 T-REx D2 cells, calcium flux agonist mode; activation, % at 2 µM; 340,000 compounds, 0.53% hits;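 active = activation over 3 SD above normal in the single-dose calcium agonist read, cut at about 30% in these data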
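Tetracycline-induced HEK293 Trex cells with D2 receptor force-coupled to calcium signaling, plated overnight at 30 C and loaded with no-wash calcium dye. Calcium flux read kinetically for 180 s after compound addition; responses flag agonists.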
Of the large screens only hits and unclear results are named; the others gave an inactive call. Compounds with a hit are over-represented: about 2.4% of the library has one in this group of screens.

COc1ccc(NS(=O)(=O)c2c(C)cc(C)cc2C)cc1	D2 antagonist 34
O=C(COc1ccccc1F)Nc1nnc(SCc2cc(=O)c3ccccc3[nH]2)s1	none (no result: D2 ag-1, D2 antagonist, D2 PAM-1, D2 PAM-2)
O=C(CN1CCCCC1)N1CCc2ccccc21	none
COc1ccc(/C=N/NC(=O)c2ccncc2)c(OC)c1	none
O=C(O)CC/C(=N\Nc1ccc(S(=O)(=O)N2CCCC2)cc1[N+](=O)[O-])c1cccs1	none
CCSc1ccc2c(c1)N(CCCN1CCN(C)CC1)c1ccccc1S2	D2 antagonist 83
CCC(=O)c1ccccc1OCCN1CCN(Cc2ccccc2)CC1	D2 antagonist 110
CSc1ccc(CN2CCC(Oc3cccc(C(=O)N4CCCC4)c3)CC2)cc1	none
Cc1ccc(NC2CNC(=O)NC2=O)cc1C (centres undefined)	none (no result: D2 antagonist, D2 PAM-2, D2 ag-2)
NNC(=O)CN1C(c2ccccc2)=Nc2ccc(Br)cc2C1c1ccccc1 (centres undefined)	D2 antagonist 81.5
O=C(NCC1CCCO1)c1cc2c([nH]c3ccccc32)c(-c2cccc(Br)c2)n1 (centres undefined)	D2 antagonist 34
CCC(C(=O)O)N1C(=O)c2ccccc2C1=O (centres undefined)	D2 antagonist 37
CC(C)/C=C(/C(=O)c1ccc(Cl)cc1Cl)n1cncn1	D2 ag-1 46
O=C(CN1CCN(c2ccccc2)CC1)N1CCc2ccccc21	none
O=C(c1ccc(-c2ccccc2)cc1)N1CCN(Cc2ccccn2)CC1	none (no result: D2 antagonist, D2 PAM-2, D2 ag-2)
Cc1cc(/C=N/O)c(C)n1-c1ccc(Br)cc1	D2 antagonist 38
CN(c1ccc(F)cc1)S(=O)(=O)c1ccc(Cl)c(C(=O)NCC2CCCO2)c1 (centres undefined)	D2 PAM-2 32
COc1ccc(N2CCC(CNC(=O)Nc3cccc(OC)c3)C2)cc1 (centres undefined)	D2 antagonist 57
Cc1ccn2c(NC3CCCCC3)c(C)nc2c1	D2 antagonist 34.6
O=C(Nc1ccc(O)cc1)c1ccccc1OCc1ccccc1	none
COc1ccccc1N(CC(=O)NCc1ccco1)C(=O)CCC(=O)Nc1ccccn1	D2 PAM-2 32
Cc1cccc(CN2CCN(c3ccccn3)CC2)c1	D2 ag-1 46, D2 PAM-1 92 (no result: D2 antagonist, D2 PAM-2, D2 ag-2)
CCC(=O)c1ccc(OCC(O)Cn2c(C)nc3ccccc32)cc1 (centres undefined)	none
COc1ccccc1Cc1c(-c2ccco2)nc2ccc(C)cn12	none (no result: D2 antagonist, D2 PAM-2, D2 ag-2)
COc1ccc(C(C)C)cc1-c1cc(C(=O)NCc2cc(C(F)(F)F)cc(C(F)(F)F)c2)[nH]n1	none (no result: D2 antagonist, D2 PAM-2, D2 ag-2)
c1ccc(COc2cccc(CN3CCN(c4ccccn4)CC3)c2)cc1	D2 ag-1 48, D2 PAM-1 inconclusive
CCCc1cc(CN2CCOCC2)c(O)c(CN2CCOCC2)c1O	none (no result: D2 antagonist, D2 PAM-2, D2 ag-2)
COc1ccc(N2CCN(c3oc(Cc4ccccc4)nc3C#N)CC2)cc1	none
CCN(CC)c1ccc(NC(=O)CN2CCN(c3ccccc3OC)CC2)cc1	none (no result: D2 ag-1, D2 antagonist, D2 PAM-1)
O=C(CCCN=C1NS(=O)(=O)c2ccccc21)Nc1ccc(Cl)cc1	none
Cc1ccccc1C(=O)NC1CCN(C(=O)N2CCOCC2)CC1	D2 PAM-2 36
CC1CCN(C(=O)CSc2nnc(-c3ccc(S(=O)(=O)N4CCOCC4)cc3)n2C)CC1	D2 PAM-2 53.0
CC1(C)CC(=O)c2cc(OCC(=O)NCCN3CCCc4ccccc43)ccc2O1	D2 ag-2 34
C/C=C/C(=O)OCC(=O)Nc1ccccc1Br	D2 antagonist 47
CCOc1ccc(CCNC(=O)C2=C(C)C(=O)OC23CCCCC3)cc1	none (no result: D2 ag-1, D2 antagonist, D2 PAM-1)
CCN(CC)C(=O)CSc1nnc(-c2ccc(S(=O)(=O)N3CCOCC3)cc2)n1C	none
COc1ccccc1C/C(N)=N/OC(=O)c1cccc([N+](=O)[O-])c1	D2 ag-1 inconclusive, D2 PAM-1 70
